The target in assay [1] is Thyrotropin receptor (Homo sapiens) (UniProt P16473). Description: qHTS assay to identify small molecule agonists of the thyroid stimulating hormone receptor (TSHR) signaling pathway (AID 1224843; calls by dose curve; note: nearly all actives have a fitted effect of over 45% in size; note: potency is the fitted concentration of half-maximal effect). In outline:
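TSHR-HEK293 cells in agonist mode, 30 min room-temperature step, then cAMP measured by competitive HTRF (cAMP-d2 with anti-cAMP cryptate) after 1 h at room temperature. Tested at 15 concentrations in triplicate.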
For orientation: qHTS replaces the single test concentration by a dilution series.

A short description of assay [2]: qHTS assay to identify small molecule agonists of H2AX (AID 1224845; active = well fitted activation curve with a large enough effect in the signal ratio in the repeat runs, not every such curve was filed as active; the % refers to the signal ratio; note: potency is the fitted concentration of half-maximal effect). The gist of the method:
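Wild-type CHO-K1 cells, plated overnight, exposed 3hr at 37C to 15 concentrations (0.76% DMSO final). Lysed, then HTRF anti-pH2AX (S139) cryptate and anti-H2AX-d2 antibodies, 24 hr room temperature; 665/620 nm emission read.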

A short description of assay [3]: qHTS assay to identify small molecule antagonists of the estrogen related receptor (ERR) signaling pathway from Tox21 library (AID 1224848). Note: nearly all actives have a fitted effect of over 50% in size. Note: potency is the fitted concentration of half-maximal effect. In outline:
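ERR reporter cell line (from NTP) seeded 2,000 cells/well, rested 6 h at 37 C/5% CO2, then pin-dosed with compounds in DMSO. After 18 h at 37 C, ONE-Glo added; luminescence read after 30 min at room temperature.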

The nature of assay [4]: qHTS assay to identify small molecule agonists of the estrogen related receptor (ERR) signaling pathway from Tox21 library (AID 1224849; calls by dose curve; note: nearly all actives have a fitted effect of over 15% in size). Particulars: ERR reporter cell line, ONE-Glo luciferase, 18 h; at 92.4 µM (top of the series). The gist of the method: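 We plated ERR reporter cells, waited 6 h, added compounds in DMSO by pin tool and incubated them 18 h at 37 C. ONE-Glo was then added and luminescence read after 30 min.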

Assay [5] is described as follows: qHTS RealTime-Glo MT Cell Viability Assay in HepG2 cells - 24 hour (AID 1224867). Note: nearly all actives have a fitted effect of over 50% in size. In outline:
(§1)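 Cells + NanoLuc/prosubstrate dispensed (600 cells/well) → 5 h at 37 C/5% CO2 → compounds in DMSO transferred → 40 h incubation at 37 C, luminescence read at 0, 8, 16, 24, 32, 40 h.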

The nature of assay [6]: qHTS RealTime-Glo MT Cell Viability Assay in HEK293 cells - 32 hour (AID 1224868). Note: nearly all actives have a fitted effect of over 50% in size. Note: potency is the fitted concentration of half-maximal effect. In outline: (§2)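 Tox21 10K qHTS, HEK293, 600 cells/well, RealTime-Glo reagent co-dispensed with cells; 5 h preincubation, compound by pintool, 37 C, luminescence at 0–40 h.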
Assay [7] is described as follows: A CellTox Green Cytotoxicity Assay to monitor cytotoxicity in HEK293 cells - 0 hour (AID 1224869). Note: nearly all actives have a fitted effect of over 50% in size. Note: potency is the fitted concentration of half-maximal effect. In outline:
(§3)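 Each value comes from one timepoint of a single continuous run in which HEK293 cells with CellTox Green were exposed to compound for up to 40 h at 37 C, dye fluorescence rising with cell death.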

Assay [8] is described as follows: qHTS RealTime-Glo MT Cell Viability Assay in HepG2 cells - 40 hour (AID 1224870). Note: nearly all actives have a fitted effect of over 50% in size. The gist of the method:
(§4)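 HepG2 cells (600/well) mixed with RealTime-Glo MT reagent, settled 5 h at 37 C/5% CO2 before compound addition. Nonlytic NanoLuc luminescence from viable-cell prosubstrate reduction read repeatedly during 40 h treatment at 37 C.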

Assay [9] can be described thus: A CellTox Green Cytotoxicity Assay to monitor cytotoxicity in HEK293 cells - 40 hour (AID 1224871). Note: nearly all actives have a fitted effect of over 45% in size. Note: potency is the fitted concentration of half-maximal effect. In outline: as §3
A short description of assay [10]: qHTS RealTime-Glo MT Cell Viability Assay in HEK293 cells - 16 hour (AID 1224872). Note: nearly all actives have a fitted effect of over 50% in size. Note: potency is the fitted concentration of half-maximal effect. In outline: as §2
Assay [11] can be described thus: qHTS RealTime-Glo MT Cell Viability Assay in HepG2 cells - 8 hour (AID 1224873). Note: nearly all actives have a fitted effect of over 55% in size. In outline:
as §4

A short description of assay [12]: qHTS RealTime-Glo MT Cell Viability Assay in HEK293 cells - 40 hour (AID 1224874). Note: nearly all actives have a fitted effect of over 50% in size. Note: potency is the fitted concentration of half-maximal effect. The conditions noted are these: RealTime-Glo luminescence; max response: stronger effect = lower value. The gist of the method: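 qHTS format; HEK293 cells with NanoLuc/prosubstrate reagent, 37 C/5% CO2 for 5 h pre-dosing; compounds 23 nL in DMSO; luminescence at each time point reflects viable cells.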

The nature of assay [13]: A CellTox Green Cytotoxicity Assay to monitor cytotoxicity in HEK293 cells - 24 hour (AID 1224875). Note: nearly all actives have a fitted effect of over 45% in size. Note: potency is the fitted concentration of half-maximal effect. In outline: as §3
Assay [14] can be described thus: A CellTox Green Cytotoxicity Assay to monitor cytotoxicity in HepG2 cells - 16 hour (AID 1224876). Note: nearly all actives have a fitted effect of over 45% in size. Note: potency is the fitted concentration of half-maximal effect. In outline:
(§5)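 Continuous culture of HepG2 cells with a membrane-impermeant DNA dye; rising fluorescence marks dead cells. Compound exposure lasted up to 40 h at 37 C, with reads every 8 h from 0 h.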

Assay [15] can be described thus: qHTS RealTime-Glo MT Cell Viability Assay in HepG2 cells - 32 hour (AID 1224877). Note: nearly all actives have a fitted effect of over 55% in size. In outline:
as §1

The nature of assay [16]: A CellTox Green Cytotoxicity Assay to monitor cytotoxicity in HepG2 cells - 24 hour (AID 1224878). Note: nearly all actives have a fitted effect of over 45% in size. Note: potency is the fitted concentration of half-maximal effect. The gist of the method: as §5
Assay [17] in a line: A CellTox Green Cytotoxicity Assay to monitor cytotoxicity in HepG2 cells - 40 hour (AID 1224879). Note: nearly all actives have a fitted effect of over 40% in size. Note: potency is the fitted concentration of half-maximal effect. In outline:
as §5

Assay [18] in a line: qHTS assay to identify small molecule agonists of the hypoxia (HIF-1) signaling pathway (AID 1224846; active = well fitted activation curve with a large enough effect in the signal ratio in the repeat runs, not every such curve was filed as active; the % refers to the signal ratio). The gist of the method: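 Measured by blue/green FRET after loading CCF4-AM: beta-lactamase expressed from a hypoxia response element in ME-180 cells. Test agents were delivered in DMSO and left 17 hrs; cells had been plated 5 hrs earlier in low-serum (0.5% dialyzed FBS) medium.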

A short description of assay [19]: qHTS assay to identify small molecule agonists of H2AX - cell viability counter screen (AID 1224847; calls by dose curve; note: nearly all actives have a fitted effect of over 30% in size; note: potency is the fitted concentration of half-maximal effect). The gist of the method:
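After overnight plating of 1000 CHO-K1 cells per well, a 15-concentration compound series was applied for 3 hr at 37C. Luminescence from CellTiter-Glo, read following 30 min at room temperature, reflected cell viability.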

Values joined by “and” are separate entries in the source; they are usually repeats but may differ in a detail not shown here. Equal entries are not always repeated. Results filed as inconclusive are left out. Some structures have more than one record in an assay (separate samples or runs), and their calls can disagree. Active and inactive are the calls of the source. Unless noted, calls come from the whole dose curve; as a rule, active = well fitted curve in the direction sought with a large enough effect in the repeat runs; inconclusive = weak or mixed curves; inactive = no such curve, though single readings can be large; an effect the other way counts as inactive or inconclusive.
% is set by controls: 0 for no effect and ±100 for the full control effect.

Chain of Thyrotropin receptor (Homo sapiens) (P16473 whole entry, looked up): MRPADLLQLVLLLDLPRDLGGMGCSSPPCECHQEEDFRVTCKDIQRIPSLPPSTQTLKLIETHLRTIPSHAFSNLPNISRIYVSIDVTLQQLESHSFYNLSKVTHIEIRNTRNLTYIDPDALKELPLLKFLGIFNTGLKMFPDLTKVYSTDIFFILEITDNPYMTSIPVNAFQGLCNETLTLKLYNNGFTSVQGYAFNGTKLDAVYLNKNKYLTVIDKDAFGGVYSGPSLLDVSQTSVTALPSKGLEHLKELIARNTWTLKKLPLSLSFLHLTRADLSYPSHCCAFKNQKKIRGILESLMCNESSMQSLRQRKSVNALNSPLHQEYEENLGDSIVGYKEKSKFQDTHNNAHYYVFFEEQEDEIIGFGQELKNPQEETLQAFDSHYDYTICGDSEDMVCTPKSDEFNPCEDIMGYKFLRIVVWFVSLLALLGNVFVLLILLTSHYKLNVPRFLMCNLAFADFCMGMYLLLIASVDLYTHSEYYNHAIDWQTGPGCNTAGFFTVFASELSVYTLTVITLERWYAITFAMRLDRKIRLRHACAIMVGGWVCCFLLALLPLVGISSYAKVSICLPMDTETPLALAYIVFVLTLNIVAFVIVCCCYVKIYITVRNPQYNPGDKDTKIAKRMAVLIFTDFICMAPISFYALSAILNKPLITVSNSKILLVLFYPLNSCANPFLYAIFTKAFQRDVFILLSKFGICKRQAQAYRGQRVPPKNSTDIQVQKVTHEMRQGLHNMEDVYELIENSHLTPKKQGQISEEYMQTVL

Turning to `CCOC(=S)S`, the Potency result in [1], in [5], in assay [6], in assay [7], in assay [8] and in assay [9] was “inactive” each time. Moreover, the Potency result in [10], in assay [11], in assay [13], in assay [14], in assay [15] and in assay [16] was “inactive” in each case. Besides, the Potency entry in assay [17] was “inactive”. The Potency in [2] is 28.4 µM (active); in assay [3], 73 µM (active). For the same molecule, the activity change, positive = activation in [4] is -20.1% (inactive) and -29.8% (inactive). In addition, the max response in assay [12] was 6.71% (inactive) and 5.31% (inactive).
Take `NC(=S)Nc1ccccc1`: the Potency result in assay [1], in [19], in [5], in [8], in assay [10] and in [15] was “inactive” in each case. Further, the call in assay [18] was inactive. Further, the Potency in assay [6] is 5.59 µM (active) and inactive; in assay [7], 49.8 µM (active) and inactive; in [14], 49.8 µM (active) and inactive; in assay [16], 49.8 µM (active) and inactive; in assay [17], 55.9 µM (active) and inactive.
As for `S=C1NCCN1`, the Potency in [1] was 1.69 µM (active) and inactive. Further, the molecule was called inactive in assay [18]. In addition, the Potency result in [19], in assay [5], in assay [6], in [7], in [8] and in assay [10] was “inactive” in each case. The Potency result in [11], in [13], in assay [14], in [15], in [16] and in assay [17] was “inactive” each time. Also, the max response in assay [12] was 5.45% (inactive) and 5.82% (inactive).
For the molecule `NNC(=S)NN`, the Potency entry in assay [1], in assay [2], in assay [5], in assay [6], in assay [7] and in assay [8] was “inactive” each time. In addition, the Potency entry in [9], in assay [10], in assay [13], in assay [14], in [15] and in assay [16] was “inactive” throughout. In addition, the Potency entry in assay [17] is “inactive”. Besides, in assay [3], the Potency is 62.8 µM (active). The activity change, positive = activation in [4] was -65.9% (inactive) and -38.7% (inactive). The max response in assay [12] is 7.14% (inactive) and 10.3% (inactive).
For `C[C@]12CCC(=O)C[C@@H]1CC[C@@H]1[C@@H]2CC[C@]2(C)[C@@H](O)CC[C@@H]12`, the Potency is 79.1 µM (active) in [19], 21.6 µM (active) in assay [6], 21.6 µM (active) in assay [10] and 21.6 µM (active) in [12]. Moreover, the Potency result in assay [5], in assay [7], in assay [8], in [11], in assay [13] and in assay [14] was “inactive” throughout. The Potency entry in [15] and in assay [16] was “inactive” each time.
Consider `CCC(C)c1ccc(O)cc1` (stereo unspecified), for which the Potency entry in assay [2], in [3], in assay [5], in assay [6], in assay [7] and in assay [8] was “inactive” in each case. The Potency result in assay [10], in assay [11] and in assay [15] was “inactive” in each case. Also, the call in assay [18] was inactive. Further, in [4], the activity change, positive = activation is -5.15% (inactive) and 5.69% (inactive). In addition, the Potency in [9] is 49.4 µM (active) and 43.6 µM (active); in assay [13], 43.6 µM (active); in assay [16], 43.6 µM (active); in [17] it was 43.6 µM (active). The max response in [12] was -20.1% (inactive) and -0.111% (inactive).
Take `C=CC(=O)OCCO`: the Potency entry in assay [1], in [5], in assay [6], in [7], in [8] and in [10] was “inactive” each time. Moreover, the Potency result in assay [13], in assay [14], in [15], in assay [16] and in assay [17] was “inactive” each time. For the same molecule, the result in [18] was inactive. In addition, the max response in assay [12] was 4.73% (inactive) and 14.7% (inactive).

(Values after PubChem BioAssay (Tox21).)
